Source: PubChem BioAssay (Tox21)
Several values for one entry are separate records, joined by “and”; a condition that tells them apart may be missing. Identical values can stand only once. Records with an inconclusive call do not appear. A call without a number means that no potency is given here. More than one record can exist for a structure, and the calls need not agree. Activity calls are given as the source filed them. Unless noted, calls follow the shape of the dose curve; as a rule, active = well fitted curve in the direction sought with a large enough effect in the repeat runs; inconclusive = weak or mixed curves; inactive = no such curve, though single readings can be large; an effect the other way counts as inactive or inconclusive.

Assays:
[1] = A CellTox Green Cytotoxicity Assay to monitor cytotoxicity in HepG2 cells - 32 hour (AID 1224883); also: nearly all actives have a fitted effect of over 50% in size
In short: (§1)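 HepG2 cells were seeded together with the CellTox Green dye at 600 cells/well, left 5 h at 37 C/5% CO2, then given compounds in DMSO. Fluorescence from dye bound to dead-cell DNA was read repeatedly over 40 h of treatment at 37 C.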

[2] = A CellTox Green Cytotoxicity Assay to monitor cytotoxicity in HEK293 cells - 8 hour (AID 1224884); also: nearly all actives have a fitted effect of over 35% in size
In short: (§2)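 HEK293 cells premixed with CellTox Green dye were seeded at 600 cells/well and left 5 h at 37 C/5% CO2 before pin transfer of 23 nL compound in DMSO. Fluorescence from dye bound to dead-cell DNA was read during 40 h treatment.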

[3] = qHTS RealTime-Glo MT Cell Viability Assay in HepG2 cells - 16 hour (AID 1224885); also: nearly all actives have a fitted effect of over 50% in size
In short: (§3)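 HepG2 suspension premixed with RealTime-Glo reagents is plated at 600 cells per well and left 5 h at 37 C/5% CO2. Compounds in DMSO then go in, and bioluminescence reflecting viable cell number is recorded over 40 h.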

[4] = qHTS RealTime-Glo MT Cell Viability Assay in HEK293 cells - 24 hour (AID 1224886); also: top concentration of the series differs between compounds; nearly all actives have a fitted effect of over 50% in size
In short: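 Reads taken at 0, 8, 16, 24, 32 and 40 h from the same wells. HEK293 cells (600/well) carried RealTime-Glo reagents from seeding, with compound added after a 5 h settle at 37 C.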

[5] = qHTS RealTime-Glo MT Cell Viability Assay in HEK293 cells - 8 hour (AID 1224887); also: top concentration of the series differs between compounds; nearly all actives have a fitted effect of over 50% in size
In short: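 HEK293 cells mixed with RealTime-Glo reagents (NanoLuc plus cell-permeant prosubstrate) at 600 cells/well, preincubated 5 h at 37 C/5% CO2, then given 23 nL compound in DMSO. Nonlytic luminescence from viable cells was read at 0, 8, 16, 24, 32 and 40 h.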

[6] = A CellTox Green Cytotoxicity Assay to monitor cytotoxicity in HEK293 cells - 16 hour (AID 1224888); also: nearly all actives have a fitted effect of over 35% in size
In short: as §2

[7] = qHTS RealTime-Glo MT Cell Viability Assay in HepG2 cells - 0 hour (AID 1224889); also: nearly all actives have a fitted effect of over 50% in size
In short: as §3

[8] = A CellTox Green Cytotoxicity Assay to monitor cytotoxicity in HepG2 cells - 8 hour (AID 1224890); also: nearly all actives have a fitted effect of over 45% in size
In short: as §1

[9] = qHTS assay to identify small molecule antagonists of the estrogen receptor alpha (ER-alpha) signaling pathway using the BG1 cell line in the presence of 0.1 nM 17-beta-estradiol - cell viability counter screen (AID 1259241); also: nearly all actives have a fitted effect of over 40% in size
In short: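 VM7Luc4E2 cells (endogenous ER-alpha, 4×ERE-luciferase), hormone-starved 5 days in charcoal-stripped FBS, were treated with compounds plus 0.1 nM 17beta-estradiol for 22 hr at 37C; viability read in same wells as CellTiter-Fluor live-cell protease fluorescence.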

[10] = qHTS assay to identify small molecule antagonists of the androgen receptor (AR) signaling pathway using the MDA cell line in the presence of 0.5 nM R1881 - cell viability counter screen (AID 1259242); also: nearly all actives have a fitted effect of over 45% in size
In short: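 MDA-kb2 cells (human breast carcinoma, stably carrying MMTV-luciferase reporter) were exposed to compounds with 0.5 nM R1881 (final) for 16 hr at 37C, 0% CO2; viability then read as live-cell protease fluorescence (CellTiter-Fluor, 30 min) in the same wells.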

[11] = qHTS assay to identify small molecule phospholipidosis (PLD) inducers (AID 1259344; active = well fitted curve in the direction sought with a large enough effect; an effect the other way counts as inactive or inconclusive)
In short: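 HepG2 cells, 900/well, treated with compound plus LipidTOX Red for 24 h at 37 C; amiodarone positive and DMSO negative controls. Fixed with paraformaldehyde/Hoechst, then high-content imaging scored LipidTOX pit count and integrated intensity per well and per cell.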

[12] = qHTS assay to identify small molecule HDAC inhibitors (AID 1259364); also: top concentration of the series differs between compounds; nearly all actives have a fitted effect of over 45% in size
In short: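 Wild-type HCT-116 cells were plated overnight, exposed to compounds for 2 h at 37 °C, then given HDAC-Glo class I/II luminogenic reagent for 30 min at room temperature before luminescence was read.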

[13] = qHTS assay to identify small molecule HDAC inhibitors - cell viability counter screen (AID 1259365)
In short: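 Wild-type HCT-116 cells were seeded at 1,500 per well, incubated overnight at 37 C, then exposed to compounds in DMSO for 2hr. Viability was read by CellTiter-Glo luminescence after 30min at room temperature.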

[14] = qHTS assay to identify small molecule agonists of the sonic hedgehog signaling (Shh) pathway - cell viability counter screen (AID 1259366); also: nearly all actives have a fitted effect of over 50% in size; also: potency is read from the fitted curve at half-maximal effect
In short: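 NIH/3T3-derived 3T3 Gli1-Luc cells (stable Gli1-responsive firefly luciferase reporter) were seeded, rested 4 hr at 37 C/5% CO2, then exposed to compounds in DMSO for 24 hr; viability was read by CellTiter-Fluor fluorescence in the same wells.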

[15] = qHTS assay to identify small molecule agonists of the sonic hedgehog signaling (Shh) pathway (AID 1259368; calls by dose curve; also: series mostly up to about 92 µM; nearly all actives have a fitted effect of over 15% in size)
In short: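 NIH/3T3-derived 3T3Gli1-Luc cells carrying a stably integrated Gli1 response element–firefly luciferase reporter were plated, left 4 hr at 37 C, then given compounds in DMSO for 24 hr. Luminescence was read 30 min after adding luciferase reagent.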

[16] = qHTS assay to identify small molecule antagonists of the sonic hedgehog signaling (Shh) pathway (AID 1259369; calls by dose curve; also: nearly all actives have a fitted effect of over 45% in size; also: potency is read from the fitted curve at half-maximal effect)
In short: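 NIH/3T3-derived 3T3Gli1-Luc cells with stably integrated Gli1-Luc reporter were preincubated 4hr at 37 C, then given compounds in DMSO plus Shh conditioned medium and incubated 24hr. Firefly luciferase luminescence read after 30min reagent at room temperature.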

[17] = biological target: Estrogen receptor beta (Homo sapiens) (UniProt Q92731); test: qHTS assay to identify small molecule agonists of the estrogen receptor beta (ER-beta) signaling pathway (AID 1259377; active = well fitted activation curve with a large enough effect in the signal ratio in the repeat runs, not every such curve was filed as active; the % refers to the signal ratio)
In short: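 ER-beta-UAS-bla HEK293T (GripTite) cells carrying a UAS-driven beta-lactamase reporter, in medium with 2% charcoal-stripped FBS, were exposed to compounds for 16 hr at 37C; LiveBLAzer B/G FRET substrate was then added and fluorescence read after 2 hours at room temperature.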

[18] = biological target: Estrogen receptor (Homo sapiens) (UniProt P03372); test: qHTS assay to identify small molecule antagonists of the estrogen receptor alpha (ER-alpha) signaling pathway using the BG1 cell line in the presence of 0.1 nM 17-beta-estradiol (AID 1259244); also: nearly all actives have a fitted effect of over 50% in size
In short: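 VM7Luc4E2 cells (endogenous full-length ER-alpha, stable 4xERE-luciferase) were grown 5 days in phenol red-free medium with charcoal-stripped FBS, then exposed 22 h at 37C to compounds plus 0.1 nM (final) 17beta-estradiol; ONE-Glo luminescence read-out.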

[19] = qHTS assay to identify small molecule antagonists of the sonic hedgehog signaling (Shh) pathway - cell viability counter screen (AID 1259367); also: nearly all actives have a fitted effect of over 55% in size
In short: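 NIH/3T3-derived Gli1-Luc reporter cells, 2,000/well, plated 4 hr before compound addition, then stimulated with conditioned medium for 24 hr at 37C. Viability measured in the same wells by CellTiter-Fluor fluorescence, reagent added at 23 hr for 1 hr.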

[20] = biological target: Androgen receptor (Homo sapiens) (UniProt P10275); test: qHTS assay to identify small molecule antagonists of the androgen receptor (AR) signaling pathway using the MDA cell line in the presence of 0.5 nM R1881 (AID 1259243); also: nearly all actives have a fitted effect of over 50% in size
In short: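 MDA-kb2 human breast carcinoma cells carrying an MMTV-luciferase reporter (AR- and GR-responsive) were plated, rested 5 hr at 37C, dosed with compounds, then stimulated with 0.5 nM R1881 (final) for 16 hr; luminescence was read after ONE-Glo.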

Sequence of Estrogen receptor beta (Homo sapiens) (Q92731 whole entry, looked up): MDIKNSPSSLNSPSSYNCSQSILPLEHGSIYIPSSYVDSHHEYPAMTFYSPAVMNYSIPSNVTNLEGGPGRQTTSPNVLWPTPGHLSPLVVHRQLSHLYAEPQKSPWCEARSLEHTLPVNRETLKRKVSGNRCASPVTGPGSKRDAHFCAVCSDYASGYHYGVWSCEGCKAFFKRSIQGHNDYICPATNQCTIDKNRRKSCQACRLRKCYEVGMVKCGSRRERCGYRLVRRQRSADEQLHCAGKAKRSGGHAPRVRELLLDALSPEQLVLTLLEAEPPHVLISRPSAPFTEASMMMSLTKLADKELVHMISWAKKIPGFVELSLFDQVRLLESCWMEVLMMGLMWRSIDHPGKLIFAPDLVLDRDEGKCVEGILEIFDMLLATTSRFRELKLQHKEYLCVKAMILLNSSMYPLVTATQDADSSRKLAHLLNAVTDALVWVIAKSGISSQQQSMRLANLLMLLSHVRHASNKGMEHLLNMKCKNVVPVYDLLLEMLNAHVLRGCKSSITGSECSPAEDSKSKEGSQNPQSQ
Sequence of Androgen receptor (Homo sapiens) (P10275 whole entry, looked up): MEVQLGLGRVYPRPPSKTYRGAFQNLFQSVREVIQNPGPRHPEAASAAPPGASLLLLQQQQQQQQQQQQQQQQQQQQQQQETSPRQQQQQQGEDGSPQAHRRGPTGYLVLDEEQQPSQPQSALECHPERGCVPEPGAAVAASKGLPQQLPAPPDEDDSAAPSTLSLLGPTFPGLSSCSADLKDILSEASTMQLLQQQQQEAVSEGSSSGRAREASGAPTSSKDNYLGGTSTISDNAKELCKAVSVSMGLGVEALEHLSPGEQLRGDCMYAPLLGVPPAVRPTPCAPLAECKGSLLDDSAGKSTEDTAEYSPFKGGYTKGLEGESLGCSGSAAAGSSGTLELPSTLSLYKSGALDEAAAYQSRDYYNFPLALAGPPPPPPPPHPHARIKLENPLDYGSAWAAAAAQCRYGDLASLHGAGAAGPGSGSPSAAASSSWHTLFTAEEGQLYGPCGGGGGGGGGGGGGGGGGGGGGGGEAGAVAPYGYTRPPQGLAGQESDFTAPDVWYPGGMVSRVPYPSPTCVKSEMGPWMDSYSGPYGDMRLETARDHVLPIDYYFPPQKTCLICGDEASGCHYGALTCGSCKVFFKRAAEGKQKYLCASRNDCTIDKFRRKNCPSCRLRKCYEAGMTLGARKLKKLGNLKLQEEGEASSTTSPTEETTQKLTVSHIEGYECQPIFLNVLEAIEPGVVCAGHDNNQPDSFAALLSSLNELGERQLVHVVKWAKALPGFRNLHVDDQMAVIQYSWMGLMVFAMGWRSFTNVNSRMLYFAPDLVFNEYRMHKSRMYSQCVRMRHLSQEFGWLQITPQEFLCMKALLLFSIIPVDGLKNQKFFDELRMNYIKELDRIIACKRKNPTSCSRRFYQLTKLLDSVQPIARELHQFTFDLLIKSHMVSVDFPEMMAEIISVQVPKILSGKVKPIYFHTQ
Sequence of Estrogen receptor (Homo sapiens) (P03372 whole entry, looked up): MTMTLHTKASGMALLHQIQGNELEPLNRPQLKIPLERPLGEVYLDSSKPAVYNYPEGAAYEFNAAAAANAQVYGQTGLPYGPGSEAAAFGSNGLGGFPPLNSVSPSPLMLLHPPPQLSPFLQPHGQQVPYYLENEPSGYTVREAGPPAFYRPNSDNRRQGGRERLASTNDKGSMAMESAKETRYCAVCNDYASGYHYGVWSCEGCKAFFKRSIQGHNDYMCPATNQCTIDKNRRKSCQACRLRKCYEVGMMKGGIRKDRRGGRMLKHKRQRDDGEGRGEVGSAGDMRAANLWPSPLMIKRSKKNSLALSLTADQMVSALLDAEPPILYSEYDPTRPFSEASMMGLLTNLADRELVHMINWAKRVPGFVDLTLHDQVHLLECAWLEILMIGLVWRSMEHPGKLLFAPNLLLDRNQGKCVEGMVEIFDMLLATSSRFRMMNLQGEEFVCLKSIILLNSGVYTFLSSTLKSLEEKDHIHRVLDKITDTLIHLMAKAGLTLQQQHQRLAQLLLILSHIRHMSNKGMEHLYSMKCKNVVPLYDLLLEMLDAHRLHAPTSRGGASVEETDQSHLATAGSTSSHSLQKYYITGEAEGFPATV

| SMILES | Potency [1] | Potency [2] | Potency [3] | Potency [4] | Potency [5] | Potency [6] | Potency [7] | Potency [8] | Potency [9] | Potency [10] | outcome [11] | Potency [12] | outcome [13] | Potency [14] | outcome [15] | Potency [16] | outcome [17] | Potency [18] | Potency [19] | Potency [20] |
| --- | --- | --- | --- | --- | --- | --- | --- | --- | --- | --- | --- | --- | --- | --- | --- | --- | --- | --- | --- | --- |
| O=C(c1ccccc1)C(O)c1ccccc1 (stereo unspecified) | inactive | inactive | inactive | inactive | inactive | inactive | inactive | inactive | inactive | inactive | inactive | inactive | inactive | inactive | inactive | inactive | inactive | – | – | – |
| O=C1CN(/N=C/c2ccc([N+](=O)[O-])o2)C(=O)N1 | inactive | inactive | inactive | inactive | inactive | inactive | inactive | inactive | – | inactive | inactive | inactive | inactive | 48.6 µM (active) | inactive | 48.4 µM (active) and 27.3 µM (active) and inactive | inactive | inactive | – | – |
| Nc1ccc(S(=O)(=O)c2ccc(N)cc2)cc1 | inactive | – | inactive | inactive | inactive | inactive | inactive | inactive | inactive | inactive | inactive | inactive | inactive | inactive | inactive | inactive | – | inactive | inactive | – |
| CCCCC(CC)COC(=O)/C=C/c1ccc(OC)cc1 (stereo unspecified) | inactive | inactive | inactive | inactive | inactive | inactive | inactive | inactive | inactive | inactive | inactive | inactive | inactive | inactive | inactive | inactive | – | inactive | inactive | inactive |
| CC1(C)[C@@H]2CC[C@@]1(C)C(=O)C2 | inactive | inactive | inactive | inactive | inactive | inactive | inactive | inactive | inactive | inactive | inactive | inactive | inactive | inactive | inactive | inactive | inactive | inactive | – | – |
| NC(=O)NC1NC(=O)NC1=O (stereo unspecified) | inactive | inactive | inactive | inactive | inactive | inactive | inactive | – | inactive | inactive | inactive | inactive | inactive | inactive | inactive | inactive | – | – | – | – |
| O=C(O)CCCCCCCC(=O)O | inactive | inactive | inactive | inactive | inactive | inactive | inactive | – | inactive | inactive | inactive | inactive | inactive | inactive | inactive | inactive | inactive | – | – | – |
| O=NO | inactive | inactive | inactive | inactive | inactive | inactive | inactive | – | inactive | inactive | – | inactive | inactive | inactive | inactive | inactive | – | – | – | – |
| CNC[C@H](O)c1cccc(O)c1 | inactive | inactive | inactive | inactive | inactive | inactive | inactive | inactive | inactive | inactive | inactive | inactive | inactive | inactive | inactive | inactive | inactive | – | inactive | – |
